Sampled rows, rich in hits. Any-hit rate of the full collection: about 4.4%.
SUMO Mot1 rescue = yeast Mot1-301 growth rescue at high temperature, primary screen, SUMOylation pathway inhibitor project, S. cerevisiae, ATP luminescence, 38.5C. S. cerevisiae Mot1-301 growth rescue; percent above DMSO median, 100 means doubled. growth rescue, % at 18.8 µM. actives 1% (n = 320,000). AID 2716, 2010;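 active means every valid replicate shows activation above 250% relative to neutral control wells; inactive means the rest, any valid replicate at or below 250%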
PfHsp90 set2 = growth inhibition of PfHsp90-expressing yeast, primary screen, antimalarial PfHsp90 inhibitor project, S. cerevisiae, BacTiter-Glo luminescence, single point, set 2; AID 504621, 2011; inhibition, % at 9.4 µM; BacTiter-Glo ATP, 48 h; yeast lacking PDR1 and PDR3 efflux regulators; actives 0.32% (n = 310,000);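 active means every replicate shows inhibition above about 80%, whatever the replicate mean, limit read from the data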
TIM10 inh = growth inhibitors of isogenic TIM10 control yeast, primary screen, counter-screen for tim10-1 yeast inhibitor project, luminescence, uHTS; S. cerevisiae TIM10 strain growth, BacTiter-Glo luminescence, 24 h; actives 1.4% (n = 330,000); inhibition, % at 10 µM;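 active means inhibition of 40% or more at the single tested concentration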;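 further: wild-type TIM10 isogenic control strain grown at permissive 25 °C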
tim10-1 inh = growth inhibitors of tim10-1 mutant yeast, primary screen, luminescence, uHTS; AID 463190, 2010; actives 2.2% (n = 330,000); S. cerevisiae tim10-1 ts strain growth, BacTiter-Glo, 24 h; inhibition, % at 20 µM;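 active means inhibition of at least 40%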;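 further: mutant grown at 25 °C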
tim23-1 inh = growth inhibitors of tim23-1 mutant yeast, primary screen, luminescence, uHTS. actives 1.3% (n = 330,000). S. cerevisiae tim23-1 growth, BacTiter-Glo luminescence, 24 h. inhibition, % at 20 µM;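 active means growth inhibition of the mutant yeast at or above 50%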;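 further: temperature-sensitive mutant grown at 25 °C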
tim10-1 confirm = growth inhibitors of tim10-1 mutant yeast, confirmation, single concentration, luminescence, S. cerevisiae; inhibition, % at 20 µM; shares compounds with tim10-1 inh; actives 56% (n = 7,400); S. cerevisiae tim10-1 ts strain growth, BacTiter-Glo, 24 h;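 active means inhibition of yeast growth at or above a set limit in either of two repeat tests at 20 µM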;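 further: tim10-1 mutant grown at permissive 25 °C to find synthetic lethal compounds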
TIM10 conf = growth inhibitors of wild-type TIM10 yeast, confirmation, counter-screen for tim10-1 synthetic lethality project, single concentration, luminescence, S. cerevisiae; S. cerevisiae tim10 strain growth, BacTiter-Glo luminescence, 24 h; shares compounds with TIM10 inh; AID 463215, 2010; inhibition, % at 10 µM; actives 63% (n = 4,600);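 active means inhibition of yeast growth at or above a set limit in either of two replicates at 10 µM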; further: this counterscreen used the strain with wild-type TIM10
tim23-1 confirm = tim23-1 mutant yeast growth inhibitors, confirmation, luminescence, single concentration. shares compounds with tim23-1 inh. S. cerevisiae tim23-1 growth, BacTiter-Glo luminescence, 24 h. inhibition, % at 20 µM. actives 83% (n = 4,400). AID 463218, 2010;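 active means inhibition above about 39% in either of two replicate wells at 20 µM, limit read from the data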;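 further: temperature-sensitive tim23-1 mutant grown at 25 °C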
Each line names hits and unclear results; the compound was inactive in the other large screens (follow-up assays come after a bar, where shown).

Cc1ccc(NC(=O)CSc2nnc([C@@H](N)Cc3c[nH]c4ccccc34)o2)c(C)c1	none (no result: SUMO Mot1 rescue)
COC(=O)C(O)(c1ccc(NC(=S)NC(=O)c2ccc(Cl)cc2Cl)c(C)c1)C(F)(F)F (stereo not drawn)	tim10-1 inh 53, tim23-1 inh 59 | tim10-1 confirm 37 | tim23-1 confirm 58
O=C1NC(=O)C(=Cc2ccccc2OCCOc2ccc([N+](=O)[O-])cc2)C(=O)N1	none (no result: SUMO Mot1 rescue, TIM10 inh, tim10-1 inh, tim23-1 inh)
O=C1OC(c2ccc(Cl)cc2)=N/C1=C\N1CC2CC(C1)c1cccc(=O)n1C2 (stereo not drawn)	none
COc1ccc(CC2NCC(O)C2OC(C)=O)cc1 (stereo not drawn)	none (no result: SUMO Mot1 rescue, TIM10 inh, tim10-1 inh, tim23-1 inh)
Cc1cc(Cc2c(O)[nH]c(=S)[nH]c2=O)ccc1OC(C)C	none
Cc1[nH]c2ccc(OC(F)(F)F)cc2c1CCNCc1cccc([N+](=O)[O-])c1	none
COC(=O)[C@@H]1C[C@]2(C(=O)O)c3ccccc3N(OOSc3ccccc3)[C@@H]2N1C(=O)OC	none
COC(=O)C1=C(c2cc3ccccc3s2)C[C@@H]2CC[C@H]1N2C(=O)NCCNC(C)=O	none
Cc1cc(C)n(-c2ccc(NN=C(C#N)C#N)cc2)n1	none
C[C@@H]1C[C@@H]([C@H](O)CC2CC(=O)NC(=O)C2)C(=O)[C@@H](C)C1	PfHsp90 set2 active, TIM10 inh 68, tim23-1 inh 73 | TIM10 conf 64 | tim23-1 confirm 69
O=C1N[C@@H](Cc2ccccc2)C(=O)N2[C@H]1C[C@H]1c3ccccc3N(OOSc3ccccc3)[C@H]12	TIM10 inh 44 (no result: PfHsp90 set2) | TIM10 conf inactive
Cc1cc(N=Nc2ccccc2C)ccc1N	tim23-1 inh 64 | tim23-1 confirm inactive
CN(C)c1ccc(/C=C/C=C/c2sc3ccccc3[n+]2C)cc1	none
Cc1ccc(Cn2cc(C=O)c(-c3ccc(C)cc3)n2)cc1	tim10-1 inh 45, tim23-1 inh 53 | tim10-1 confirm 35 | tim23-1 confirm 65
Cc1cccc(C)c1N1CCN(c2c(C)cccc2C)CC1	none
CCN1/C(=C\C=C\C2=[N+](CC)c3ccccc3C2(C)C)C(C)(C)c2ccccc21	TIM10 inh 46, tim10-1 inh 42, tim23-1 inh 58 | tim10-1 confirm inactive | TIM10 conf inactive | tim23-1 confirm 40
Oc1cc(Cl)ccc1Oc1ccc(Cl)cc1Cl	PfHsp90 set2 95, TIM10 inh 45 | TIM10 conf 68
CC12CC(=O)C3C(CCC4CC(=O)C=CC43C)C1CCC2=O (stereo not drawn)	none (no result: SUMO Mot1 rescue, TIM10 inh, tim10-1 inh, tim23-1 inh)
COc1ccccc1N1C(=O)NC(=O)/C(=C/c2ccc([N+](=O)[O-])s2)C1=O	TIM10 inh 73, tim10-1 inh 77, tim23-1 inh 67 (no result: PfHsp90 set2) | tim10-1 confirm 68 | TIM10 conf inactive | tim23-1 confirm 70
N#CC(C#N)=NNc1ccc(-n2ccc(C(F)(F)F)n2)cc1	TIM10 inh 48, tim10-1 inh 50, tim23-1 inh 51 | tim10-1 confirm 59 | TIM10 conf inactive | tim23-1 confirm 61
